Hit rate of the full screen: of about 290,000 compounds, about 1,100 (0.38%) were called active. The call rests on the fitted dose curve; in most records, active means well fitted inhibition curve with a large enough effect; inconclusive means small, poorly fitted or top-dose-only effect, or another doubt; inactive means no such curve, though single readings can be large or run the other way. The sample as a whole holds a higher share of actives than the screen did.
On the % scale 0 is the no-effect control and ±100 the full control effect; potency means the concentration at half of the fitted maximal effect.

Chain of Pyruvate kinase (Leishmania mexicana) (Q27686 whole entry, looked up): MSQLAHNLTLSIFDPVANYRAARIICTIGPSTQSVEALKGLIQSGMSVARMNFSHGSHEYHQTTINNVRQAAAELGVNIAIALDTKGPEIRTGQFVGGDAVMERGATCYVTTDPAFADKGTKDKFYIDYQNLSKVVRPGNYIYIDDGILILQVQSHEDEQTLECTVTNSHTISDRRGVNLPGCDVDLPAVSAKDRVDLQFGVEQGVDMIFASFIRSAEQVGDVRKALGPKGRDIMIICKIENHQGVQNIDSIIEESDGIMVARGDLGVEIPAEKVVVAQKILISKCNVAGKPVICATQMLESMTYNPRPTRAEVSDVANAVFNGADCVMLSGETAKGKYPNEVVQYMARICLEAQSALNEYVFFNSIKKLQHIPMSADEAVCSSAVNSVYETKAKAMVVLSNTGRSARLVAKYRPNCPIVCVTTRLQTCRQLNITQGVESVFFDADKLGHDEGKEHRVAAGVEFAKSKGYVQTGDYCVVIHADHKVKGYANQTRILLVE

This assay concerns the target Pyruvate kinase (Leishmania mexicana) (UniProt Q27686). The experiment in a line: qHTS Assay for Inhibitors of Leishmania Mexicana Pyruvate Kinase (LmPK). Conditions: purified LmPK, Kinase-Glo ATP luminescence, 1 h; series mostly up to 57.5 µM; activity change, negative = inhibition: at the top concentration. The source says: NIH Chemical Genomics Center [NCGC] Malcolm Walkinshaw, Hugh Morgan, Linda Gilmore University of Edinburgh, UK MLPCN Grant: 1 R03 MH085697-01 NCGC Assay Overview: Pyruvate kinase (L. Mexicana) (LmPK) enzyme was supplied as a highly purified (>95% pure) sulphate-free preparation from University of Edinburgh, UK and assayed for its ability to generate ATP from ADP using phosphoenolpyruvate (PEP) as a substrate. ATP generation was detected in a coupled reaction by luciferase-mediated luminescence, an ATP-dependent process. […] The enzyme was assayed at an intermediate level of activity to screen for both inhibitors and activators.
NCGC Assay Protocol Summary: Three uL of enzyme mix (kept on ice) in assay buffer (50 mM Imidazole pH7.2, 50 mM KCl, 7 mM MgCl2, 0.01% Tween 20, 0.05% BSA) containing PEP (0.5 mM final concentration) and LmPK (0.1 nM final concentration) was dispensed into white solid bottom 1,536 well microtiter plates. 23 nL of compound were delivered by a pin tool and 1 uL of ADP mix in assay buffer (r.t; 0.1 mM final ADP concentration) was added. Plates were incubated at room temperature for 1 hour. Two uL of detection mix (Kinase-Glo, Promega; at 4 degree Celsius protected from light) was added and luminescence read by a ViewLux (Perkin Elmer) at 1 second exposure/plate. Data were normalized to the uninhibited and AC100 inhibition (no enzyme). To monitor activation, the first column contained a five-fold concentration of LmPK (0.5 nM).
(Quantitative high-throughput screening tests each substance at several concentrations.)
Consider `Cc1nc(NC(=O)c2ccc3c(c2)OCCO3)ccc1Br`, for which the “activity change, negative = inhibition” value is -11.3% (inactive). As for `Cc1ccnc(NC(=O)c2ccoc2C)c1`, the Potency was 11.2 µM (active). Turning to `COc1nc(-c2ccc(Cl)cc2)ccc1-c1noc(-c2cccs2)n1`, the “activity change, negative = inhibition” value is 2.05% (inactive). For `COc1ccc(Cc2nc(-c3ccccn3)no2)cc1OC`, the “activity change, negative = inhibition” value is 2.13% (inactive). On the same count and under the same terms, then `CC1CC(C)CN(c2ccc(S(=O)(=O)N3CCOCC3)cc2)C1` (stereo not drawn), with -0.351% (inactive); and `COc1cc2c(C(=O)N(C)c3cc(Cl)ccc3OC)cn(C)c(=O)c2cc1OC`, with 1.4% (inactive).

`CCN(CC)S(=O)(=O)c1ccc(-c2cn3ccc(C)cc3n2)cc1`: the “activity change, negative = inhibition” value was 6.04% (inactive). On to `O=c1oc2ccccc2cc1-c1csc(Nc2ccc(O)cc2)n1`, for which the “activity change, negative = inhibition” value was -1.09% (inactive). For `O=C1Nc2ccc(Br)cc2/C1=N/N=C/C1=C(N2CCOCC2)C(=C\c2ccccc2)/CC1`, the Potency is 14.1 µM (active).

On to `CC(=O)NC1=NN(C(C)=O)C(C)(c2ccc(Cl)s2)S1` (stereo not drawn), for which the “activity change, negative = inhibition” value was -1.14% (inactive). Consider `Clc1ccc(-c2ncc3ccccn23)c(Cl)c1`, for which the “activity change, negative = inhibition” value was 13.2% (inactive). Consider `Cc1nonc1C(=O)N/N=C/c1ccc(O)cc1`, for which the Potency is 8.91 µM (active).

On to `N#C/C(=C\C1=C(N2CCOCC2)C(=C\c2ccccc2)/CC1)C(=O)Nc1ccccc1F`, for which the “activity change, negative = inhibition” value is -21.5% (inactive). On the same count and under the same terms, the result for `O=S(=O)(c1ccc(F)cc1)N1CCN=C1SCc1cccc(F)c1` reads -5% (inactive).

In the case of `COc1ccc(C2=NOC3(CC(=O)N(c4ccc(C)cc4)C3=O)C2)cc1` (stereo not drawn), the “activity change, negative = inhibition” value is 1.45% (inactive). The same measure, in the same setting: the result for `O=C(NCc1cccnc1)c1cccc(-c2cc3ccccc3oc2=O)c1` reads 4.26% (inactive).

With `C(=N\N1CCN(c2ccccn2)CC1)/C1=C(N2CCOCC2)C(=C/c2ccccc2)/CC1`, the “activity change, negative = inhibition” value was 0.842% (inactive). The same measure, in the same setting: then `COC(=O)C1=C(C(=O)OC)[C@@H]2Nc3ccccc3[C@@]23C[C@@H](C(=O)OC)N(S(=O)(=O)c2ccc([N+](=O)[O-])cc2)C3=N1`, with -0.378% [at 11.5 µM] (inactive). Take `COc1ccc(Br)cc1C(=O)NC(=S)Nc1cc(-c2nc3ccccc3[nH]2)ccc1C`: the “activity change, negative = inhibition” value was -0.276% (inactive). Same read-out and setting: the result for `CC1(C)Cc2c(sc(NC(=O)C(=O)N3CCOCC3)c2C#N)CO1` reads -5.69% (inactive); that for `C[C@H](NC(=O)C1CCN(S(=O)(=O)c2ccccc2)CC1)C(=O)NCc1ccccc1`, 7.11% (inactive).

For the molecule `Cc1ccc(-c2nc3ccccc3[nH]2)cc1N`, the Potency is 15.8 µM (active).

For `Cc1ccc(NS(=O)(=O)c2c(C)[nH]c(C)c2C(=O)N2CCCCC2)c(C)c1`, the “activity change, negative = inhibition” value is 3.83% (inactive).

On to `CCCS(=O)(=O)N1CCN=C1SCc1cccc(F)c1`, for which the “activity change, negative = inhibition” value was -2.88% (inactive).

Consider `Cc1cccc(/C(N)=N/OC(=O)c2ccccc2Cl)c1`, for which the Potency was 11.2 µM (active). With `Cc1ccc(-c2nc3ccccc3[nH]2)cc1NC(=O)c1sc2ccccc2c1Cl`, the “activity change, negative = inhibition” value was 2.87% (inactive). As to `COc1ccccc1C(=O)NC(=S)Nc1ccccc1N1CCCCC1`, the “activity change, negative = inhibition” value is -1.2% (inactive). Same read-out and setting: then `CSc1cccc(NC(=S)N(C(C)C)C(C)c2ccccn2)c1` (stereo not drawn), with 7.92% (inactive). Regarding `N/C(=N\OC(=O)Cc1ccc([N+](=O)[O-])cc1)c1ccccn1`, the “activity change, negative = inhibition” value was -2.74% (inactive). In the case of `COc1ccc(OCCC(=O)c2ccc(OC)cc2)cc1`, the “activity change, negative = inhibition” value is 1.36% (inactive). With `COc1cc(C(=O)N/C(=C\c2cn(C)c3ccccc23)C(=O)N2CCOCC2)cc(OC)c1OC`, the “activity change, negative = inhibition” value is -3.61% (inactive). Same read-out and setting: then `OC(c1nc2ccccc2[nH]1)C(O)C(O)C(O)c1nc2ccccc2[nH]1` (stereo not drawn), with -3.27% (inactive). Turning to `COc1ccc2oc(-c3cccc(NC(=O)CSc4ccc(Cl)cc4)c3)nc2c1`, the “activity change, negative = inhibition” value was 1.44% (inactive).

`S=c1[nH]ccn1-c1ccc(Cl)cc1`: the Potency was 25.1 µM (active). Regarding `COc1ccc(-c2nc(-c3ccccc3)no2)c(OC)c1`, the Potency is 14.1 µM (active).

In the case of `COc1ccc(-c2cn3cccnc3n2)cc1`, the “activity change, negative = inhibition” value was -19.6% (inactive). For `COC(=O)C(C(=O)OC)C1c2ccccc2C=C(C2CC2)N1C(=O)OC` (stereo not drawn), the activity change, negative = inhibition is -6.03% [at 11.5 µM] (inactive).

As to `COc1cnc(-c2ccccn2)nc1Oc1ccc(C(C)(C)C)cc1`, the “activity change, negative = inhibition” value is 1.88% (inactive). As to `Cc1cnc(NC(=O)c2ccccn2)s1`, the Potency was 15.8 µM (active). With `O=C(Nc1cccc(S(=O)(=O)Nc2ccc(Cl)cc2)c1)c1ccc2c(c1)OCCO2`, the “activity change, negative = inhibition” value is 2.39% (inactive).

As for `COC(=O)c1ccc(C23CC4(C2)[C@H](CN(Cc2cccnc2)[C@@H]4c2ccccc2)C3c2ccc(Cl)nc2)cc1` (stereo partly drawn), the “activity change, negative = inhibition” value is 4.28% (inactive). Still for that read-out and setting: the result for `COc1ccc(C(=O)O/N=C(\N)c2ccccn2)cc1[N+](=O)[O-]` reads 4.73% (inactive). For the molecule `COc1ccc(-c2nc3cc([N+](=O)[O-])ccc3o2)cc1OC`, the “activity change, negative = inhibition” value is 3.94% (inactive). Same read-out and setting: then `COc1cccc(NC(=O)[C@H](Cc2c[nH]c3ccccc23)NC(=O)[C@@H]2Cc3ccccc3CN2)c1`, with 6.25% (inactive). Turning to `Cn1cc([N+](=O)[O-])c(C(=O)Nc2ccc3c(c2)OCCO3)n1`, the Potency was 14.1 µM (active). On to `COc1cccc(C(=O)c2cc3ccc(O)cc3oc2=O)c1`, for which the Potency is 14.1 µM (active). `Cc1cccc(NC(=O)c2cc(S(=O)(=O)N3CCC4(CC3)OCCO4)ccc2F)c1`: the “activity change, negative = inhibition” value was -12.3% (inactive). Same read-out and setting: the result for `COC(=O)C1=C(C(=O)OC)[C@@H]2N(C)c3ccccc3[C@@]23C[C@@H](C(=O)OC)N(S(=O)(=O)c2ccc(Br)cc2)C3=N1` reads -0.27% [at 11.5 µM] (inactive); that for `CN(C)N1C(N)=C(C#N)C(c2ccc(Br)cc2)C2=C1CCCC2=O` (stereo not drawn), -1.06% (inactive). Turning to `COc1ccc(C(=O)C[n+]2ccc(C)cc2)cc1`, the “activity change, negative = inhibition” value is -0.711% (inactive). On to `CC1CCC2CCCCC2N1C(=O)c1cc([N+](=O)[O-])cc([N+](=O)[O-])c1` (stereo not drawn), for which the “activity change, negative = inhibition” value was -2.35% (inactive). On to `Brc1ccc2nc(N3CCCC3)sc2c1`, for which the activity change, negative = inhibition was -0.864% [at 11.5 µM] (inactive). With `CC(C)[C@H](NC(=O)N1CCn2c1nc1ccccc12)C(=O)NCc1ccc2c(c1)OCO2`, the “activity change, negative = inhibition” value was 9.8% (inactive). Regarding `Cc1cccc(NC(=O)C2CCCN(C(=O)Nc3ccc(F)cc3)C2)c1C` (stereo not drawn), the “activity change, negative = inhibition” value was 1.61% (inactive). `CCOC(=O)C(C)n1cnc2c(nnn2-c2ccc(F)cc2)c1=O` (stereo not drawn): the “activity change, negative = inhibition” value is -2.05% (inactive). Still for that read-out and setting: then `O=C(Nc1cccc(-c2nc3ccccc3[nH]2)c1)c1ccc(C(=O)Nc2cccc(-c3nc4ccccc4[nH]3)c2)cc1`, with -0.55% (inactive). Turning to `COc1ccccc1OCc1nc2ccccc2s1`, the Potency is 15.8 µM (active). Regarding `COc1ccc(C2=Nc3cc(C)ccc3OC2)cc1`, the Potency was 11.2 µM (active).

`Cc1cc(CN(C)C(=O)c2cc(COc3ccc(C)c(C)c3)on2)n[nH]1`: the “activity change, negative = inhibition” value is -9.74% (inactive). On to `CC(=O)Nc1ccc(NC(=O)CN2C(=O)COc3ccc(S(=O)(=O)N4CCCCC4)cc32)cc1`, for which the “activity change, negative = inhibition” value is -9.76% (inactive).

`COc1cc(SC)ccc1C(=O)Nc1nc(C)cs1`: the Potency is 10 µM (active). For the molecule `COc1ccccc1CN1CCNC(=O)C1CC(=O)N(C)CC1CCOCC1` (stereo not drawn), the “activity change, negative = inhibition” value is 7.5% (inactive).

For the molecule `Cc1ccc(O)c(/C=N/NC(=O)COc2ccc3c(C)cc(=O)oc3c2)c1`, the “activity change, negative = inhibition” value was 3.6% (inactive).

`O=C1CSC(c2ccccc2)N1c1nc(-c2ccc(Cl)cc2Cl)cs1` (stereo not drawn): the “activity change, negative = inhibition” value is 3.75% (inactive). On the same count and under the same terms, then `C=CCOc1ccc(C(=O)Nc2ccccc2C(=O)N2CCCC2)cc1`, with 3.25% (inactive); and `O=C(O)CCN=C1CCc2ccccc2N1`, with -0.35% (inactive); and `COc1ccc(NC(=O)c2cc(-c3ccc(C)cc3)on2)cc1`, with 0.318% (inactive).

As to `CC(=O)Oc1cccc(C(=O)Nc2ccccc2NC(=O)c2cccc(OC(C)=O)c2)c1`, the “activity change, negative = inhibition” value is -0.0951% (inactive).

(Values after PubChem BioAssay AID1721 (National Center for Advancing Translational Sciences (NCATS), 2009).)
